Measured values taken from PubChem BioAssay (EPA / NIEHS).
“And” between values parts separate entries of the source, which are not always exact repeats. Equal entries are not always repeated. A structure can be active in one record and inactive in another. The source made the active and inactive calls. The calls were made as follows: active = hit-call score of the fitted dose curve at least 0.9, where 1 is the maximum; inconclusive = response in the unintended direction; inactive = score below 0.9.

Experiment: Tanguay_ZF_120hpf_ActivityScore_legacy: (Legacy) Oregon State University Tanguay Lab 120 Hour Post-fertilization zebrafish Assay Score for Activity (AID 2283742)
Description: Tanguay_ZF_120hpf_legacy is a whole embryo, multiplexed endpoint assay using zebrafish larvae exposed for 120 hours post fertilization on a 96-well plate.Tanguay_ZF_120hpf_ActivityScore_legacy is one of one assay component(s) measured or calculated from the Tanguay_ZF_120hpf_legacy assay. It is designed to make measurements of developmental malformations and mortality as detected with brightfield microscopy and combines scoring from 18 other assay components measuring more specific morphologies.Data from the assay component Tanguay_ZF_120hpf_ActivityScore_legacy was analyzed into 1 assay endpoints. This assay endpoint, Tanguay_ZF_120hpf_ActivityScore_legacy, was analyzed in the positive analysis fitting direction relative to DMSO as the negative control and baseline of activity. Using a type of morphology reporter, gain-of-signal activity can be used to understand changes in developmentals as they relate to the whole embryo. To generalize the intended target to other relatable targets, this assay endpoint is annotated to the zebrafish development intended target family, where the subfamily is embryonic morphogenesis and mortality.
Zebrafish husbandry: Tropical 5D wild-type adult zebrafish were housed in at an approximate density of 1000 per 100 gallon tank at the Sinnhuber Aquatic Research Laboratory, Oregon State University, Corvallis, OR. Each tank was kept at standard laboratory conditions of 28C on a 14-h light/10-h dark photoperiod in fish water consisting of reverse osmosis water supplemented with a commercially available salt (Instant Ocean). Spawning funnels were placed into the tanks the night prior, and embryos were collected and staged. To increase bioavailability, the chorion was enzymatically removed using pronase (63.6mg/ml, >/= 3.5U/mg, Sigma-Aldrich: P5147) at 4 hours post fertilization (hpf) using a custom automated dechorionator.Chemical exposures: Six hpf dechorionated embryos were placed 1 embryo per well in a 96-well plate prefilled with 90 ul of EM using automated embryo placement systems (AEPS). Ten microliters of each row of dilution plate 2 was added to 2 exposure plates. The final DMSO concentration used was 0.64% (vol/vol). Thirty-two embryos were also exposed to 5uM trimethyltin chloride (positive control). Plates were sealed to prevent evaporation and foil covered to reduce light exposure and kept in a 28C incubator. Embryos were statically exposed until 120 hpf. At 24 hpf, embryos were assessed for photomotor response using a custom photomotor response analysis tool (PRAT) and for developmental toxicity endpoints (MO24: mortality at 24 hpf, DP: developmental progression, SM: spontaneous movement, and NC: notochord distortion). At 120 hpf, locomotor activity was measured using Viewpoint Zebralab and assessed for 18 endpoints. Zebrafish acquisition and analysis program (ZAAP), a custom program designed to inventory, acquire, and manage zebrafish data, was used to collect developmental endpoints as either present or absent (i.e., binary responses were recorded). If mortality occurred for an embryo (at either 24 or 120 hpf), the non-mortality endpoints were not measured.

Row | Structure (SMILES) | outcome | AC50
1 | COC(=O)CSc1cc(N=c2sc(=O)n3n2CCCC3)c(F)cc1Cl | inactive | 
2 | CCN(Cc1c(F)cccc1Cl)c1c([N+](=O)[O-])cc(C(F)(F)F)cc1[N+](=O)[O-] | inactive | 
3 | CCSC(=O)N(CC(C)C)CC(C)C | inactive | 
4 | CCOC(=O)NCCOc1ccc(Oc2ccccc2)cc1 | inactive | 
5 | CCCCC(CC)COC(=O)c1ccccc1C(=O)O (stereo not given) | inactive | 
6 | O=C(Nc1ccc([N+](=O)[O-])cc1Cl)c1cc(Cl)ccc1O | inactive | 
7 | CCN(CC)C(=O)c1cccc(C)c1 | inactive | 
8 | S=C(S)NCCNC(=S)S.[Mn+2].[S-]C([S-])=NCCN=C([S-])[S-].[Zn+2] | inactive | 0.00112 µM (active)
9 | c1ccc2[nH]c(-c3cscn3)nc2c1 | inactive | 
10 | CCOC(=O)COc1cc(-n2ncc(C(F)(F)F)c(C)c2=O)c(F)cc1Cl | inactive | 
11 | CSC(=O)c1cccc2nnsc12 | inactive | 
12 | CCOC(=O)c1ccc(O)cc1 | inactive | 
13 | CCCN(CCC)c1c([N+](=O)[O-])cc(C(F)(F)F)c(N)c1[N+](=O)[O-] | inactive | 
14 | CCCCOCCOCCOCc1cc2c(cc1CCC)OCO2 |  | 4.35 µM (active)
15 | COC(=O)c1ccccc1C(=O)O | inactive | 
16 | CCCCOC(=O)C(C)Oc1ccc(Oc2ccc(C(F)(F)F)cn2)cc1 (stereo not given) | inactive | 
17 | CC(C)CCCCCCc1ccc(O)cc1 | inactive | 
18 | CC(=O)S[C@@H]1CC2=CC(=O)CC[C@]2(C)[C@H]2CC[C@@]3(C)[C@@H](CC[C@@]34CCC(=O)O4)[C@H]12 | inactive | 
19 | N[C@@H](Cc1cc(I)c(Oc2ccc(O)c(I)c2)c(I)c1)C(=O)O |  | 0.287 µM (active)
20 | COc1c(Cl)ccc(Cl)c1C(=O)O | inactive | 

Row | Structure (SMILES) | outcome | AC50
21 | C#CCOC(=O)[C@@H](C)Oc1ccc(Oc2ncc(Cl)cc2F)cc1 | inactive | 
22 | C[C@]12CC[C@@H]3c4ccc(O)cc4C[C@@H](CCCCCCCCCS(=O)CCCC(F)(F)C(F)(F)F)[C@H]3[C@@H]1CC[C@@H]2O (stereo not given in full) | inactive | 
23 | O=C(c1ccccc1)C1CCCCC1 | inactive | 
24 | CCOC(=O)C(C)Oc1ccc(Oc2cnc3cc(Cl)ccc3n2)cc1 (stereo not given) | inactive | 
25 | OB(O)O | inactive | 
26 | c1ccc(Nc2ccccc2)cc1 |  | 30.3 µM (active)
27 | O=C(O)C1(C(=O)Nc2ccc(Cl)cc2Cl)CC1 |  | 19.6 µM (active)
28 | CN(C)C(=O)Nc1ccc(Cl)c(Cl)c1 | inactive | 
29 | CC(C)(c1ccc(O)cc1)c1ccc(O)cc1 |  | 45 µM (active) and 33.6 µM (active) and 35.6 µM (active)
30 | C=CCOC(Cn1ccnc1)c1ccc(Cl)cc1Cl (stereo not given) |  | 11.7 µM (active)
31 | C#C[C@]1(O)CC[C@H]2[C@@H]3CCC4=CC(=O)CC[C@@H]4[C@H]3CC[C@@]21CC | inactive | 
32 | CCC(C)OC(=O)N1CCCCC1CCO (stereo not given) | inactive | 
33 | CCCOC(=O)c1ccc(C(=O)OCCC)nc1 |  | 3.83 µM (active)
34 | CCCCCOC(=O)COc1cc(N2C(=O)C3=C(CCCC3)C2=O)c(F)cc1Cl | inactive | 
35 | CCCCC(CC)CN1C(=O)C2C3C=CC(C3)C2C1=O (stereo not given) | inactive | 
36 | Cc1nn(C)c(Oc2ccccc2)c1C=NOCc1ccc(C(=O)OC(C)(C)C)cc1 |  | 2.45 µM (active)
37 | COC(=O)c1ccc(I)cc1S(=O)(=O)NC(=O)Nc1nc(C)nc(OC)n1 | inactive | 
38 | CCCN(CCC)C(=O)SCC | inactive | 
39 | COCCO | inactive | 
